{"source": "the supplement of paper PMC4840960", "note": "Counter-ions that a name gives are not always drawn. ± gives the standard deviation of the averaged measurements."}
{"system": "E18 rat cortical neuron-glia co-culture", "assay": "fiber score / MBP score (myelination specific beyond OL differentiation) (ratio); higher = more myelination-specific MBP alignment", "settings": "1 µM; treatment time: 8 days (DIV5-DIV13)", "method_in_brief": "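Papain-dissociated primary E18 rat cortical co-cultures, plated at 20,000 cells/well on poly-d-lysine/laminin 96-well plates, were exposed to library compounds at 1 or 5 µM in myelination medium between DIV5 and DIV13. Following fixation in 4 % paraformaldehyde, cultures were stained for MBP, Olig2 and DAPI, and four 10X fields per well were analysed in duplicate wells. Values are the ratio of fiber score (continuous MBP fiber length per Olig2+ nucleus) to MBP score (thresholded MBP area × intensity per Olig2+ nucleus).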"}
{"smiles": "Fc1cncnc1", "note": "[5-fluoropyrimidine]", "fiber score / MBP score": 0.595}
{"smiles": "OCc1cccnc1", "note": "[Nicotinyl Alcohol]", "fiber score / MBP score": 0.641}
{"smiles": "O=c1c(O[C@@H]2O[C@H](CO)[C@@H](O)[C@H](O)[C@H]2O)c(-c2ccc(O)c(O)c2)oc2cc(O)cc(O)c12", "note": "[Isoquercitrin]", "fiber score / MBP score": 1.09}
{"smiles": "CC(=O)CCCCn1c(=O)c2c(ncn2C)n(C)c1=O", "note": "[Pentoxifylline]", "fiber score / MBP score": "0.817 ± 0.062"}
{"smiles": "C[C@]12CC[C@@H]3c4ccc(OS(=O)(=O)O)cc4CC[C@H]3[C@@H]1CCC2=O", "note": "[Estrone sulfate]", "fiber score / MBP score": 1.04}
{"smiles": "Nc1nc2ccc(Cl)cc2c2nc(-c3ccco3)nn12", "fiber score / MBP score": 0.556}
{"smiles": "CN(C)[C@@H]1C(O)=C(C(N)=O)C(=O)[C@@]2(O)C(O)=C3C(=O)c4c(O)ccc(Cl)c4[C@@H](O)[C@H]3C[C@@H]12", "note": "[Demeclocycline]", "fiber score / MBP score": 0.946}
{"smiles": "CC(=O)N1CCN(c2ccc(OCC3COC(Cn4ccnc4)(c4ccc(Cl)cc4Cl)O3)cc2)CC1", "note": "(centres undefined) [Ketoconazole]", "fiber score / MBP score": 0.468}
{"smiles": "CNCCC=C1c2ccccc2CCc2ccccc21", "note": "[Nortriptyline]", "fiber score / MBP score": 0.847}
{"smiles": "COc1ccccc1N1CCN(CCCNc2cc(=O)n(C)c(=O)n2C)CC1", "note": "[Urapidil]", "fiber score / MBP score": 0.767}
{"smiles": "O=C(NCCO[N+](=O)[O-])c1cccnc1", "note": "[Nicorandil]", "fiber score / MBP score": 0.852}
{"smiles": "CN1CC(=O)N2[C@H](c3ccc4c(c3)OCO4)c3[nH]c4ccccc4c3C[C@@H]2C1=O", "note": "[Tadalafil]", "fiber score / MBP score": 0.799}
{"smiles": "CN(C)CCCC1(c2ccc(F)cc2)OCc2cc(C#N)ccc21", "note": "(centres undefined) [Citalopram]", "fiber score / MBP score": "0.773 ± 0.29"}
{"smiles": "O=C(O)CCCc1ccccc1", "note": "[4-Phenylbutyric acid]", "fiber score / MBP score": 1.07}
